# Laboratory results taken from PubChem BioAssay (NCI).
# The panel holds about 79,000 compounds, 15% with a hit somewhere; the sample as a whole holds those more often. A number with no mark means an inactive call. Calls of active or inactive are those of the source. Cut-off read from the data, not from the text of the source: active = growth inhibition above about 70%; inactive = the rest.
# What was measured:
# [1] = NCI Yeast Anticancer Drug Screen. Data for the rad52 strain (AID 147);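 note: 0% = growth of vehicle-treated control cultures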; details: S. cerevisiae rad52 mutant growth inhibition, stronger effect = higher value
# Method in brief: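 Inhibition of yeast growth, referenced to vehicle controls, was the measured output for a strain with defective DNA damage repair.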
# [2] = NCI Yeast Anticancer Drug Screen. Data for the wt1 strain (AID 149);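 note: 0% = growth of vehicle-treated wt1 cultures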; details: S. cerevisiae wt1 strain (SPY 50644) growth inhibition, stronger effect = higher value
# Method in brief: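 Yeast wt1 strain exposed to compounds; growth inhibition measured relative to vehicle-treated controls.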
# [3] = NCI Yeast Anticancer Drug Screen. Data for the rad50EPP+ strain (AID 151);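 note: 0% = growth of vehicle-treated control cultures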; details: S. cerevisiae rad50 mutant strain, stronger effect = higher value
# Method in brief: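 Genetically defined yeast (rad50EPP+, DNA damage repair alteration) is grown with compound, and inhibition of growth is expressed relative to vehicle-treated controls.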
# [4] = NCI Yeast Anticancer Drug Screen. Data for the mgt1 strain (AID 153); details: S. cerevisiae mgt1 mutant growth inhibition, stronger effect = higher value
# Method in brief: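 In the mgt1 strain, test compounds were added and growth inhibition was determined relative to vehicle-treated controls.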
# [5] = NCI Yeast Anticancer Drug Screen. Data for the rad50 strain (AID 155);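 note: 0% = growth of vehicle-only cultures of the same strain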; details: S. cerevisiae rad50 strain growth inhibition, stronger effect = higher value
# Method in brief: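 Yeast carrying a defined DNA repair defect were exposed to test compounds, and growth was compared with vehicle-treated controls to give percent inhibition.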
# [6] = NCI Yeast Anticancer Drug Screen. Data for the mec2-1 strain (AID 157); details: S. cerevisiae mec2-1 strain, stronger effect = higher value
# Method in brief: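 Each compound was tested on mec2-1 yeast, a strain altered in DNA damage repair or cell cycle control. Growth inhibition is reported relative to vehicle.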
# [7] = NCI Yeast Anticancer Drug Screen. Data for the rad14 strain (AID 159);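 note: 0% = growth of vehicle-treated control cultures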; details: S. cerevisiae rad14 strain growth inhibition, stronger effect = higher value
# Method in brief: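 Yeast cells carrying a defined DNA-repair defect were exposed to compounds, and growth inhibition was calculated relative to vehicle-treated control cultures.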
# [8] = NCI Yeast Anticancer Drug Screen. Data for the sgs1 mgt1 strain (AID 161);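 note: 0% = growth of cultures given vehicle only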; details: S. cerevisiae sgs1 mgt1 strain, stronger effect = higher value
# Method in brief: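 Inhibition of yeast growth, normalised to vehicle-treated controls, is reported for a strain bearing genetic alterations in DNA damage repair.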
# [9] = NCI Yeast Anticancer Drug Screen. Data for the CLN2oe strain (AID 163);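 note: 0% = growth of vehicle-only control cultures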; details: S. cerevisiae CLN2oe strain, stronger effect = higher value
# Method in brief: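 First, the altered yeast strain was treated with each compound; second, its growth was measured; finally, inhibition was derived by comparison with vehicle controls.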
# [10] = NCI Yeast Anticancer Drug Screen. Data for the cln2 rad14 strain (AID 165);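 note: 0% = growth equal to vehicle treated cultures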; details: S. cerevisiae cln2 rad14 strain, stronger effect = higher value
# Method in brief: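 Test compounds were added to cln2 rad14 yeast cultures; inhibition of growth was then determined by comparison with vehicle treatment.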
# [11] = NCI Yeast Anticancer Drug Screen. Data for the bub3 strain (AID 167); details: S. cerevisiae bub3 mutant strain, stronger effect = higher value
# Method in brief: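 Compounds were applied to a genetically altered yeast strain carrying a cell-cycle control defect. Growth inhibition was scored against vehicle-treated controls.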
# [12] = NCI Yeast Anticancer Drug Screen. Data for the wt2 strain (AID 169);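 note: 0% = growth of vehicle-treated yeast cultures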; details: S. cerevisiae wt2 strain growth inhibition, stronger effect = higher value
# Method in brief: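 The panel's yeast strains carry defined changes in DNA repair or cell cycle genes. Each strain is grown with compound, and growth loss is scored relative to vehicle.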
# [13] = NCI Yeast Anticancer Drug Screen. Data for the mlh1 strain (AID 171);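 note: 0% = growth of vehicle-treated control cultures of the same strain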; details: S. cerevisiae mlh1 strain growth inhibition, stronger effect = higher value
# Method in brief: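 Inhibition values reflect reduced yeast growth in the presence of compound, referenced to vehicle controls, using a strain chosen for its alteration in DNA repair or cell cycle control.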
# [14] = NCI Yeast Anticancer Drug Screen. Data for the sgs1 strain (AID 173);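 note: 0% = growth of vehicle-only control cultures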; details: S. cerevisiae sgs1 mutant, stronger effect = higher value
# Method in brief: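 Vehicle-treated cultures served as reference for growth inhibition of a yeast strain altered in DNA damage repair or cell cycle control after compound exposure.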
# [15] = NCI Yeast Anticancer Drug Screen. Data for the mlh1 rad18 strain (AID 175); details: S. cerevisiae mlh1 rad18 strain growth inhibition, stronger effect = higher value
# Method in brief: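 Inhibition values reflect reduced growth of mutant yeast versus vehicle-treated controls following compound exposure; the mutations affect DNA damage repair.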
# [16] = NCI Yeast Anticancer Drug Screen. Data for the rad18 strain (AID 177); details: S. cerevisiae rad18 mutant growth inhibition, stronger effect = higher value
# Method in brief: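 Steps: expose repair-mutant yeast to compound; measure growth; express as inhibition relative to vehicle control.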
# [17] = at 5.0 µM (retest, dose inferred, filed as 0.5)
# [18] = at 50.0 µM (retest, dose inferred, filed as 5.0)
smiles,measurement,setting,value
O=[N+]([O-])c1cc(CCl)ccc1CCl,growth inhibition,[1]; at 1.2 µM,6%
same,growth inhibition,[1]; at 3.7 µM,11%
same,growth inhibition,[1]; at 11.0 µM,69%
same,growth inhibition,[1]; at 33.0 µM,95% (active)
same,growth inhibition,[1]; at 100.0 µM,97% (active)
same,growth inhibition,[2]; at 1.2 µM,2%
same,growth inhibition,[2]; at 3.7 µM,8%
same,growth inhibition,[2]; at 11.0 µM,30%
same,growth inhibition,[2]; at 33.0 µM,93% (active)
same,growth inhibition,[2]; at 100.0 µM,97% (active)
same,growth inhibition,[3]; at 1.2 µM,16%
same,growth inhibition,[3]; at 3.7 µM,44%
same,growth inhibition,[3]; at 11.0 µM,89% (active)
same,growth inhibition,[3]; at 33.0 µM,97% (active)
same,growth inhibition,[3]; at 100.0 µM,98% (active)
same,growth inhibition,[4]; at 1.2 µM,4%
same,growth inhibition,[4]; at 3.7 µM,2%
same,growth inhibition,[4]; at 11.0 µM,25%
same,growth inhibition,[4]; at 33.0 µM,90% (active)
same,growth inhibition,[4]; at 100.0 µM,97% (active)
same,growth inhibition,[5]; at 1.2 µM,7%
same,growth inhibition,[5]; at 3.7 µM,20%
same,growth inhibition,[5]; [17],-3%
same,growth inhibition,[5]; at 11.0 µM,84% (active)
same,growth inhibition,[5]; at 33.0 µM,97% (active)
same,growth inhibition,[5]; [18],98% (active)
same,growth inhibition,[5]; at 50.0 µM,99.1% (active)
same,growth inhibition,[5]; at 100.0 µM,97% (active)
same,growth inhibition,[6]; at 1.2 µM,3%
same,growth inhibition,[6]; at 3.7 µM,6%
same,growth inhibition,[6]; [17],-7%
same,growth inhibition,[6]; at 11.0 µM,37%
same,growth inhibition,[6]; at 33.0 µM,93% (active)
same,growth inhibition,[6]; [18],97% (active)
same,growth inhibition,[6]; at 50.0 µM,98.9% (active)
same,growth inhibition,[6]; at 100.0 µM,98% (active)
same,growth inhibition,[7]; at 1.2 µM,8%
same,growth inhibition,[7]; at 3.7 µM,13%
same,growth inhibition,[7]; at 11.0 µM,38%
same,growth inhibition,[7]; at 33.0 µM,95% (active)
same,growth inhibition,[7]; at 100.0 µM,97% (active)
same,growth inhibition,[8]; [17],4%
same,growth inhibition,[8]; [18],98% (active)
same,growth inhibition,[8]; at 50.0 µM,98.5% (active)
same,growth inhibition,[9]; at 1.2 µM,10%
same,growth inhibition,[9]; at 3.7 µM,15%
same,growth inhibition,[9]; at 11.0 µM,48%
same,growth inhibition,[9]; at 33.0 µM,94% (active)
same,growth inhibition,[9]; at 100.0 µM,97% (active)
same,growth inhibition,[10]; [17],57%
same,growth inhibition,[10]; [18],97% (active)
same,growth inhibition,[10]; at 50.0 µM,98.3% (active)
same,growth inhibition,[11]; at 1.2 µM,-18%
same,growth inhibition,[11]; at 3.7 µM,2%
same,growth inhibition,[11]; [17],-17%
same,growth inhibition,[11]; at 11.0 µM,46%
same,growth inhibition,[11]; at 33.0 µM,92% (active)
same,growth inhibition,[11]; [18],97% (active)
same,growth inhibition,[11]; at 50.0 µM,99.4% (active)
same,growth inhibition,[11]; at 100.0 µM,97% (active)
same,growth inhibition,[12]; at 1.2 µM,3%
same,growth inhibition,[12]; at 3.7 µM,15%
same,growth inhibition,[12]; at 11.0 µM,54%
same,growth inhibition,[12]; at 33.0 µM,96% (active)
same,growth inhibition,[12]; at 100.0 µM,99% (active)
same,growth inhibition,[13]; at 1.2 µM,4%
same,growth inhibition,[13]; at 3.7 µM,13%
same,growth inhibition,[13]; at 11.0 µM,58%
same,growth inhibition,[13]; at 33.0 µM,95% (active)
same,growth inhibition,[13]; at 100.0 µM,98% (active)
same,growth inhibition,[14]; at 1.2 µM,11%
same,growth inhibition,[14]; at 3.7 µM,28%
same,growth inhibition,[14]; at 11.0 µM,79% (active)
same,growth inhibition,[14]; at 33.0 µM,96% (active)
same,growth inhibition,[14]; at 100.0 µM,98% (active)
same,growth inhibition,[15]; [17],38%
same,growth inhibition,[15]; [18],99% (active)
same,growth inhibition,[15]; at 50.0 µM,99% (active)
same,growth inhibition,[16]; at 1.2 µM,32%
same,growth inhibition,[16]; at 3.7 µM,66%
same,growth inhibition,[16]; at 11.0 µM,94% (active)
same,growth inhibition,[16]; at 33.0 µM,98% (active)
same,growth inhibition,[16]; at 100.0 µM,97% (active)
